Source: PubChem BioAssay (Tox21)
Records with an inconclusive call do not appear. The source made the active and inactive calls. Unless noted, calls come from the whole dose curve; as a rule, active = well fitted curve in the direction sought with a large enough effect in the repeat runs; inconclusive = weak or mixed curves; inactive = no such curve, though single readings can be large; an effect the other way counts as inactive or inconclusive.

Legend:
[1] = qHTS assay to identify small molecule agonists of the peroxisome proliferator-activated receptor delta (PPARd) signaling pathway - cell viability counter screen (AID 743211); note: nearly all actives have a fitted effect of over 55% in size
Summary of the method: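 Viability of GeneBLAzer PPARd UAS-bla HEK293H cells was assessed after 17 h compound incubation at 37C, using CellTiter-Glo reagent added after the reporter read and luminescence recorded 30 min later.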

[2] = qHTS assay to identify small molecule antagonists of the peroxisome proliferator-activated receptor delta (PPARd) signaling pathway - cell viability counter screen (AID 743213); note: nearly all actives have a fitted effect of over 50% in size
Summary of the method: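 PPARd-bla HEK293H cells were treated with compounds plus agonist L165041 (300 nM final) for 17 h at 37 C. Viability was then read in the same wells by CellTiter-Glo luminescence after 30 min at room temperature.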

[3] = qHTS assay to identify small molecule agonists of the farnesoid-X-receptor (FXR) signaling pathway - cell viability counter screen (AID 743218); note: nearly all actives have a fitted effect of over 45% in size
Summary of the method: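 After 16 h at 37 C with test compounds, FXR-bla HEK 293T cells were given LiveBLAzer B/G substrate for 2 h at RT and then CellTiter-Glo; luminescence was taken after 30 min.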

[4] = molecular target: Vitamin D3 receptor (Homo sapiens) (UniProt P11473); assay: qHTS assay to identify small molecule agonists of the vitamin D receptor (VDR) signaling pathway (AID 743222; calls by dose curve)
Summary of the method: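 VDR-bla cells were seeded, left 4 h, treated with compounds in DMSO for 16 h, incubated 2 h at RT with B/G FRET substrate, and read for fluorescence.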

[5] = qHTS assay to identify small molecule antagonists of the farnesoid-X-receptor (FXR) signaling pathway - cell viability counter screen (AID 743221; active = well fitted cell-killing curve with a large enough effect in the repeat runs, not every such curve was filed as active; note: nearly all actives have a fitted effect of over 50% in size)
Summary of the method: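 Quantitative HTS of the Tox21 10K library run in parallel with the beta-lactamase reporter read. HEK 293T cells carrying a UAS-driven bla reporter got compound and 50 uM CDCA (final) for 16 h; ATP-based luminescence followed.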

[6] = molecular target: Vitamin D3 receptor (Homo sapiens) (UniProt P11473); assay: qHTS assay to identify small molecule antagonists of the vitamin D receptor (VDR) signaling pathway (AID 743223; active = well fitted inhibition curve with a large enough effect in the signal ratio in the repeat runs, not every such curve was filed as active; the % refers to the signal ratio)
Summary of the method: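 Fluorescence from LiveBLAzer B/G FRET substrate, read after 2 h at room temperature, reflects beta-lactamase reporter activity in VDR-bla cells treated 16 h at 37C with compounds and agonist 1alpha,25-dihydroxyvitamin D3 (3 nM final).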

[7] = molecular target: Peroxisome proliferator-activated receptor delta (Homo sapiens) (UniProt Q03181); assay: qHTS assay to identify small molecule agonists of the peroxisome proliferator-activated receptor delta (PPARd) signaling pathway (AID 743212; calls by dose curve)
Summary of the method: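 Quantitative high-throughput agonist screen in a HEK293H beta-lactamase reporter line under UAS control. Compounds in DMSO, at 37 C. Fluorescence read after 2 h with FRET substrate at room temperature.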

[8] = molecular target: Peroxisome proliferator-activated receptor delta (Homo sapiens) (UniProt Q03181); assay: qHTS assay to identify small molecule antagonists of the peroxisome proliferator-activated receptor delta (PPARd) signaling pathway (AID 743215; active = well fitted inhibition curve with a large enough effect in the signal ratio in the repeat runs, not every such curve was filed as active; the % refers to the signal ratio;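 note: cells stimulated with agonist L165041 at 300 nM final during compound exposure; series mostly up to about 62 µM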)
Summary of the method: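 With L165041 present at 300 nM final, compounds were incubated 17 h at 37 C on PPARd UAS-bla HEK293H cells. A FRET-based beta-lactamase substrate was then applied for 2 h at room temperature and fluorescence intensity recorded.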

[9] = molecular target: Bile acid receptor (Homo sapiens) (UniProt Q96RI1); assay: qHTS assay to identify small molecule agonists of the farnesoid-X-receptor (FXR) signaling pathway (AID 743220; active = well fitted activation curve with a large enough effect in the signal ratio in the repeat runs, not every such curve was filed as active; the % refers to the signal ratio)
Summary of the method: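 Beta-lactamase reporter under UAS control in GeneBLAzer FXR HEK 293T cells (5000/well) measured with LiveBLAzer FRET substrate after 2 h at room temperature. Compound exposure lasted 16 h at 37C.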

[10] = molecular target: Bile acid receptor (Homo sapiens) (UniProt Q96RI1); assay: qHTS assay to identify small molecule antagonists of the farnesoid-X-receptor (FXR) signaling pathway (AID 743217; active = well fitted inhibition curve with a large enough effect in the signal ratio in the repeat runs, not every such curve was filed as active; the % refers to the signal ratio)
Summary of the method: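 In this cell-based antagonist screen, inhibition of CDCA-driven (50 uM final) UAS-beta-lactamase expression in HEK 293T cells was measured by FRET fluorescence following 16 h compound exposure at 37 °C.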

Measured: Potency

Peroxisome proliferator-activated receptor delta (Homo sapiens), sequence (Q03181 whole entry, looked up): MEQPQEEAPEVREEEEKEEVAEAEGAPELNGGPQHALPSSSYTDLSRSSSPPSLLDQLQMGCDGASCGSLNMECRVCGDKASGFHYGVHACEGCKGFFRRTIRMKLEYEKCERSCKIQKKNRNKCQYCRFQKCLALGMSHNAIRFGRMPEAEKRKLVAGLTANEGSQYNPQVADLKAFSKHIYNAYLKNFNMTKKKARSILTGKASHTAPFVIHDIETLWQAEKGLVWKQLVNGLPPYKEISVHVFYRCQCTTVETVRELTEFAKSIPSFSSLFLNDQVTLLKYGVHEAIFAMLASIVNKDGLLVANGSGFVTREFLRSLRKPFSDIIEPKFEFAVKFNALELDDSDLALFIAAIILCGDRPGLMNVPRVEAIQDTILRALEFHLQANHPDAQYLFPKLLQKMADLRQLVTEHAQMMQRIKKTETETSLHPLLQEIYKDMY
Vitamin D3 receptor (Homo sapiens), sequence (P11473 whole entry, looked up): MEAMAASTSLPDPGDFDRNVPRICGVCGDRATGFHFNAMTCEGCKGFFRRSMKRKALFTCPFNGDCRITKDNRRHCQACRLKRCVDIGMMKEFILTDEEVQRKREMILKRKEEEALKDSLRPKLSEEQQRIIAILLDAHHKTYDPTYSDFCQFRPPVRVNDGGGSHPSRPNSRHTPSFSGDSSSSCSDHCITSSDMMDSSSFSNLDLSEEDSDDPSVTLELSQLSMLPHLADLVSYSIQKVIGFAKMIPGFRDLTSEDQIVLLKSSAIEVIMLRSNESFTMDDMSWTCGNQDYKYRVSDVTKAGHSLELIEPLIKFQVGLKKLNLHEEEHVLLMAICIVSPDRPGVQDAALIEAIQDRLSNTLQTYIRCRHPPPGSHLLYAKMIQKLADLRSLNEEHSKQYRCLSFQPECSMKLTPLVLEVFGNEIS
Bile acid receptor (Homo sapiens), sequence (Q96RI1 whole entry, looked up): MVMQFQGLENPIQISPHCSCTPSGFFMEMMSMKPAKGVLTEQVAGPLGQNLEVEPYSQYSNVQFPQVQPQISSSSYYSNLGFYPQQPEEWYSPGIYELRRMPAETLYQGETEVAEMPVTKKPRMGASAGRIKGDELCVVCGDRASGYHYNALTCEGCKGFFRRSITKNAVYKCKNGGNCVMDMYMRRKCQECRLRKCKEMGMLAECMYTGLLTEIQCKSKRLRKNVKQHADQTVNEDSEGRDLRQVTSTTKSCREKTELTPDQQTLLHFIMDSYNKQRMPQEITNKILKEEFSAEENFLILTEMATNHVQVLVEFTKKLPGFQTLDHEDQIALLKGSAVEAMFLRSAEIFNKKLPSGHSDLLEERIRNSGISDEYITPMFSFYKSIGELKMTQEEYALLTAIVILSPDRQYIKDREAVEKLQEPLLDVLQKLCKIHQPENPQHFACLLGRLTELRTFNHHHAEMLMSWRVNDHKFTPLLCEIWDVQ

COc1cc(OC)nc(Sc2cccc(Cl)c2C(=O)O)n1
inactive: [1] | [2] | [3] | [4]

CC1CN1P(=O)(N1CC1C)N1CC1C (stereo unspecified)
inactive: [1] | [2] | [3] | [5] | [4]

CC1(C)C(=O)NC(=O)NC1=O
inactive: [1] | [2] | [3] | [5] | [4]

CNC(=O)Oc1cccc(C(C)C)c1
inactive: [1] | [2] | [3] | [5] | [4] | [6]

CC(C(O)c1ccccc1)N(C)C/C=C/c1ccccc1 (stereo unspecified)
inactive: [2] | [3] | [5] | [4] | [6]

O=C1CN2CCOC2(c2ccccc2Cl)c2cc(Cl)ccc2N1 (stereo unspecified)
not listed: [1] | [6] | [10]
inactive: all other assays above

CNCC(=O)c1ccc(O)c(O)c1
inactive: [1] | [3] | [5] | [4]

COc1ccc2c(c1OC)CN1CCc3cc4c(cc3C1C2)OCO4 (stereo unspecified)
inactive: [2] | [3] | [5] | [4]

ClCCOCOCCCl
not listed: [7] | [8] | [10]
inactive: all other assays above

CCCCCCBr
inactive: [1] | [5] | [4] | [6]

ClC(Cl)(Cl)C(Cl)(Cl)Cl
inactive: [1] | [2] | [3] | [4] | [6]

COc1cccc2c1cc([N+](=O)[O-])c1c(C(=O)O)cc3c(c12)OCO3
inactive: [1] | [3]

CC(C)CP(=S)(S)CC(C)C
inactive: [1] | [10] | [5]

CCCSP(=S)(OCC)Oc1ccc(Cl)cc1Cl (stereo unspecified)
not listed: [1] | [9] | [10]
inactive: all other assays above

N#CCBr
not listed: [7] | [8] | [10]
inactive: all other assays above

CN1CCN(C(=O)O[C@H]2c3nccnc3C(=O)N2c2ccc(Cl)cn2)CC1
inactive: [1] | [2] | [3] | [9] | [4]

CCS(=O)(=O)CCSP(=O)(OC)OC
inactive: [7] | [2] | [8] | [3] | [5] | [4]

O=C1OC(CCN2CCCCC2)OC1(c1ccccc1)c1ccccc1 (stereo unspecified)
inactive: [1] | [2] | [3] | [4] | [6]

CCCCP(CCCC)CCCC
not listed: [1] | [6] | [9]
inactive: all other assays above

C=CCC1=C(C)[C@@H](OC(=O)[C@@H]2[C@@H](C=C(C)C)C2(C)C)CC1=O
inactive: [2] | [4]

C[C@]12CC[C@H]3[C@@H](CC=C4C[C@@H](O)CC[C@@]43C)[C@@H]1CC[C@@H]2O
inactive: [1] | [2] | [3] | [5] | [4] | [6]
